Compound activity from PubChem BioAssay.
The list is not random: actives were taken first. Their share in the collection is about 6.8%.
Abs 340nm: compound absorbs light at 340 nm; compound absorbance at 340 nm, fold over control; fold change at 10 µM; 65,000 tested, under 10 active;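 active means at 10 µM dose, initial 340 nm absorbance at least 2 fold that of control wells; inactive means change under 2 fold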;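 further: initial absorbance extrapolated from kinetic A340 decline of NADH oxidation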
DPM-DC inhibit: blocks S. pneumoniae diphosphomevalonate decarboxylase; calls only at 10 µM; purified DPM-DC, PK/LDH coupled NADH fluorescence; 65,000 compounds, 0.49% hits; AID 556;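 active means the 320 compounds with the highest percent inhibition in the single-dose primary screen, excluding strongly autofluorescent ones, cut at about 32% in these data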;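 further: kinetic rate of NADH fluorescence loss reporting ADP formed by the decarboxylase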
Spn MK inh: blocks S. pneumoniae mevalonate kinase; inhibition, % at 10 µM; 65,000 compounds, 0.48% hits; purified MK, PK/LDH-coupled NADH absorbance 340 nm; AID 555;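 active means ranked among the strongest by inhibition in the single 10 µM screen, a fixed top-ranked set picked for dose follow-up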
NADH enzymes: inhibitors of enzymes used to reach an NAD/NADH endpoint. coupled PK/LDH NADH assays, four targets. IC50, µM (series often up to 10 µM). 65,000 compounds, 0.02% hits;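 active means single-dose screening hits from any of four coupled enzyme assays that gave an IC50 when retested across doses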;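 further: the DPM-DC format reads NADH fluorescence rather than 340 nm absorbance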
Spn PMK inh: S. pneumoniae PMK inhibition; inhibition, % at 10 µM; AID 539; purified PMK, PK/LDH-coupled NADH absorbance 340 nm; 65,000 compounds, 0.49% hits;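 active means top-ranked compounds by inhibition in the single 10 µM screen, taking a fixed number of the strongest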
Fluor 339 460: intrinsic fluorescence of library compounds, ex339/em460 – biochemical, MLSMR library, data from DPM-DC assay, artefact control, profiling panel. compound autofluorescence, ex339/em460 nm, NADH buffer; hits give high values; 1 = no-compound wells, NADH background. fluorescence fold increase at 10 µM. 65,000 compounds, 5.5% hits;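 active means at 10 µM, mean starting fluorescence two-fold or more over control wells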;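 further: signal is the first read of a kinetic run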
Each line names hits and unclear results; the compound was inactive in the other large screens; [ ] = remark or other dose.

CC(C)Nc1oc(-c2cccc3ccccc23)nc1C#N	Fluor 339 460 3.79 (not shown: DPM-DC inhibit)
CC(C(=O)Nc1ccccc1C(=O)N1CCCC1)n1nnc2ccccc21 (stereo not given)	none
Nn1c(CSc2nc3ccccc3o2)nnc1CSc1nc2ccccc2o1	none
CCN1CCCC1CNC(=O)C1CCN(Cc2nc(-c3cccc(Br)c3)oc2C)CC1 (stereo not given)	none
CC1(C)CC(=O)c2cc(OCC(=O)NCc3cccnc3)ccc2O1	Fluor 339 460 5.1 (not shown: DPM-DC inhibit)
O=C(OCCN1C(=O)c2ccccc2C1=O)c1cc(=O)[nH]c2ccccc12	none
COC(=O)c1cc(=O)nc2sccn12	Spn PMK inh 27.0
CNc1nnc(-c2ccncc2)s1	Fluor 339 460 4.35 (not shown: DPM-DC inhibit)
Cc1[nH]nc(-c2ccc(O)c(C)c2O)c1-c1cnn(-c2ccccc2)c1	none
CCOC(=O)c1cnn2c(C(F)F)cc(C3CC3)nc12	none
Cc1cc(C)n(-c2nc3sc4c(c3c3nnc(SCC(N)=O)n23)CC(C)(C)OC4)n1	Fluor 339 460 2.7
Nc1c(C(=O)NC2CCCC2)c2nc3ccccc3nc2n1N	none
CCOC(=O)N1CCC(NC(=O)c2cc3c(-c4cccc(OC)c4)nn(C)c3s2)CC1	Fluor 339 460 3.87
CCOc1ccccc1NC(=O)Cn1c(C)cc(COC)c(C#N)c1=O	none
CC1(C)CC(=O)C2=C(C1)N(c1cccc(O)c1)C1=C(C2)C(=O)CC(C)(C)C1	Fluor 339 460 3.6 (not shown: DPM-DC inhibit)
O=C(NCc1ccco1)c1cc2cc3ccc(Cl)cc3nc2o1	none
CON(C)c1nc(OCCNC(=O)OCc2ccc(Cl)cc2Cl)nc(N(C)C)n1	Spn PMK inh 25.0
CCOc1ccc2cc(C#N)c(SCC(=O)N3CCOCC3)nc2c1	Fluor 339 460 2.73 (not shown: DPM-DC inhibit)
O=C(NC1CCCC1)c1cnn2c(C(F)(F)F)cc(-c3ccco3)nc12	Fluor 339 460 2.9
CC1(C)CC(=O)c2cc(OCC(=O)NCCCN3CCN(c4ccccc4F)CC3)ccc2O1	Fluor 339 460 3.4 (not shown: DPM-DC inhibit)
Cc1oc2ccccc2c1-c1cn2c(n1)SCC2	Fluor 339 460 3.6 (not shown: DPM-DC inhibit)
CCOC(=O)c1sc(N)c(C#N)c1COC(=O)CNC(=O)c1ccccc1	none
CC1(C)Cc2c(C#N)c(NCCN3CCOCC3)nc(-c3ccco3)c2CO1	none
O=C(CN1c2cccc3cccc(c23)S1(=O)=O)N1CCOCC1	DPM-DC inhibit active[fluoresces], Fluor 339 460 2.77
O=C(NCc1ccco1)Nc1ccc2nsnc2c1	Fluor 339 460 2.4 (not shown: DPM-DC inhibit)
O=C(c1ccccc1)c1ccc2nc(N3CCN(C(=O)c4ccco4)CC3)c3nncn3c2c1	none
COc1cc(-n2c3nc4ccccc4nc3c3c(=O)n(Cc4ccco4)cnc32)cc(OC)c1OC	none
CCOC(=O)c1cnn(-c2cc(C)nc3c(-c4ccccc4)cnn23)c1N	none
CCC(=O)Nc1c2c(nn1-c1ccc(OC)cc1)CS(=O)C2 (stereo not given)	none
COc1ccc(OC)c2c(C)cc(NCCN3CCOCC3)nc12	Fluor 339 460 2.09 (not shown: DPM-DC inhibit)
O=C(O)CCC(=O)Nc1ccc(-c2nnc(-c3ccco3)o2)cc1	Fluor 339 460 2.14 (not shown: DPM-DC inhibit)
CN(C)c1ccc(-c2nnc(-c3ccc(S(=O)(=O)C(F)F)cc3)o2)cc1	none
Cc1ccc(Cc2c(C)nc3c(C(=O)O)cnn3c2C)cc1	none
CCOC(=O)c1c(-c2cccs2)csc1NC(=O)c1ccncc1	Fluor 339 460 2.2 (not shown: DPM-DC inhibit)
O=C(NCCCN1CCOCC1)[C@@H]1CSC2c3ccccc3C(=O)N21 (stereo not given in full)	none
Cn1c(=O)c2nc(-c3ccc(Cl)cc3Cl)oc2c2ccccc21	Fluor 339 460 2.04 (not shown: DPM-DC inhibit)
CCn1c(=O)c(C(=O)Nn2c(C)nc3ccccc3c2=O)c(O)c2ccccc21	none
CCOC(=O)c1oc2nc(C(C)C)c3c(c2c1N)CC(C)(C)OC3	Fluor 339 460 3.79 (not shown: DPM-DC inhibit)
CCN(Cc1cc2ccccc2[nH]c1=O)C(=O)C1CCCCC1	none
COc1ccc(Cn2c(=O)[nH]c3cc(C(=O)NCCCN4CCCC4=O)ccc3c2=O)cc1	none
O=C(CCc1nc2ccccc2c(=O)[nH]1)OCC(=O)N1CCN(S(=O)(=O)c2ccccc2)CC1	Spn PMK inh 28
Cc1cccc(N2C(=O)c3cccc4c(N(C)CCO)ccc(c34)C2=O)c1	Fluor 339 460 2.1 (not shown: DPM-DC inhibit)
CCN(CC)c1ccc2cc(NC(=O)CCC(=O)O)c(=O)oc2c1	Fluor 339 460 2.96 (not shown: DPM-DC inhibit)
COC(=O)C1=C(C)NC2=C(C(=O)CCC2)C1c1cccs1 (stereo not given)	none
O=C1NC(=O)C(CC(=O)N(c2ccccc2)C2(C(=O)NC3CCCC3)CCCCC2)N1 (stereo not given)	DPM-DC inhibit active
CCOC(=O)C1=C(C)NC(SCC(=O)Nc2cc(C)on2)=C(C#N)C1c1cccs1 (stereo not given)	none
O=C(Cc1ccc(Cl)cc1)Nc1ccc(-c2nnc(-c3ccco3)o2)cc1	none
Cc1ccc(-c2cc(C(=O)NCc3ccco3)c3ccccc3n2)o1	Fluor 339 460 4.9 (not shown: DPM-DC inhibit)
Nc1c(C(=O)NCC2CCCO2)c2nc3ccccc3nc2n1/N=C/c1ccncc1 (stereo not given)	none
COc1ccc(-c2nnc3sc(-c4ccco4)nn23)cc1OC	none
O=C(O)C1C2CCC(C2)C1C(=O)NCCCn1ccnc1 (stereo not given)	none
CCOC(=O)c1cnn2c(C(F)(F)F)cc(-c3cn(C)nc3C)nc12	Fluor 339 460 3.7 (not shown: DPM-DC inhibit)
COc1cc(C(=O)Nc2ccc3c(c2)OCCO3)c(-n2cnnn2)cc1OC	none
O=C1NC2(CCCCC2)Oc2ccccc21	none
Cc1nn(C)c(C)c1NC(=O)CSc1nc(-c2ccccc2F)nc2c1cnn2-c1ccccc1	Fluor 339 460 2.1
CCN(CC)S(=O)(=O)c1cccc(C(=O)Nc2nc3cc4c(cc3s2)OCCO4)c1	Fluor 339 460 2.1 (not shown: DPM-DC inhibit)
CC1CC(=O)N(CC(=O)NCc2ccc3c(c2)OCO3)c2ccccc2S1 (stereo not given)	none
Cc1cc(N2CCN(c3ccccn3)CC2)n2c(nc3ccccc32)c1C#N	Fluor 339 460 2.2
COc1ccc(-c2nnc(-c3ccc(N)cc3)o2)cc1	Fluor 339 460 2.92 (not shown: DPM-DC inhibit)
Nc1cc(N)cc(-c2nc3ccccc3[nH]2)c1	DPM-DC inhibit active, Fluor 339 460 2.16
Cc1cc(N2CCN(C3CCCC3)CC2)n2nc(C)c(-c3ccccc3)c2n1	DPM-DC inhibit active
CCOCCCNC(=O)c1cc2c(=O)n3cccc(C)c3nc2n1C	Fluor 339 460 2.1 (not shown: DPM-DC inhibit)
CCN1C(c2ccc(F)cc2)=CS/C1=C(\C#N)c1nnc2n1-c1ccccc1SC2	none
Cc1ccc2oc(=O)c3cc(C(=O)NCCN4CCN(C)CC4)sc3c2c1	Fluor 339 460 2.17 (not shown: DPM-DC inhibit)
COc1cc(OC)c(C2N(c3ccc(Cl)cc3)C(=O)C3CCCN32)cc1OC (stereo not given)	none
CC(C)Cn1cc(C(=O)NCC2CCCO2)c2c3ccccc3n(C)c2c1=O (stereo not given)	Fluor 339 460 2.5
COc1ccc2cc3cc(C(=O)NCCN4CCN(c5ccccc5F)CC4)oc3nc2c1	Fluor 339 460 5.06 (not shown: DPM-DC inhibit)
CCc1cc2c(NCC3CCCO3)ncnc2s1 (stereo not given)	none
